# Assay results: PubChem BioAssay (NCATS)
# Several values for one entry are separate records, joined by “and”; a condition that tells them apart may be missing. Equal values may be shown once. Records with an inconclusive call do not appear. Activity calls are given as the source filed them. The call rests on the fitted dose curve; in most records, active means well fitted inhibition curve with a large enough effect; inconclusive means small, poorly fitted or top-dose-only effect; inactive means flat fitted curve, though single readings scatter.
# System: CRL-7250
# Test: Cytotoxic Profiling of Annotated Libraries Using Quantitative High-Throughput Screening (AID 1296008); further: nearly all actives have a fitted effect of over 60% in size
# Conditions: Five cell lines viability, CellTiter-Glo ATP luminescence, 48-72 h; max response: stronger effect = lower value
# Procedure, shortened: (§1)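 Compounds were pin-transferred onto cells and incubated 48 or 72 hr at 37 degree Celsius, 95% humidity. CellTiter-Glo was added, plates sat 10 min at room temperature, then ATP-coupled luminescence was imaged as the viability read-out.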
# On the % scale 0 is the no-effect control and ±100 the full control effect; potency means the concentration at half of the fitted maximal effect.
Structure (SMILES),max response,outcome
CCCCC/C=C\C/C=C\C/C=C\C/C=C\CCCC(=O)NCC(=O)O,-2.63% (inactive),–
CCC1(CC)C(=O)C=CNC1=O,-2.85% (inactive),–
COC1CC(=C(c2cccs2)c2cccs2)C[N+](C)(C)C1 (stereo not drawn),-1.67% (inactive),–
CC(C)(C)NCC(O)c1cc(Cl)c(N)c(C(F)(F)F)c1 (stereo not drawn),–,inactive
O=C1c2ccccc2C(=O)c2ccccc21,-3.19% (inactive),–
COP(=S)(OC)Oc1ccc(SC)c(C)c1,-0.812% (inactive),–
CCCCCCC(=O)CCCCCC/C=C/C[C@@H](O)[C@H](O)[C@@](N)(CO)C(=O)O,-1.04% (inactive),–
CC(C)c1cccc(C(C)C)c1O,-8.58% (inactive) and -1.5% (inactive),–
CCOP(=S)(OCC)Oc1ccc2c(C)c(Cl)c(=O)oc2c1,-4.21% (inactive),–

# System: HEK293
# Test: as above
# Conditions: Five cell lines viability, CellTiter-Glo ATP luminescence, 48-72 h; max response: stronger effect = lower value
# Procedure, shortened: as §1
Structure (SMILES),outcome,Potency,max response
Clc1ccccc1N1CCNCC1,inactive,–,–
CCC(C)(C)c1ccc(O)cc1,inactive,–,–
C[C@]12CCC(=O)C=C1CC[C@@H]1[C@H]3CC[C@](C)(O)[C@@]3(C)CC[C@@H]12,–,30.9 µM (active),–
O=C1CN=C(c2ccccc2)c2cc([N+](=O)[O-])ccc2N1,–,–,-13.4% (inactive)
CC(C)=CC1C(C(=O)OCN2C(=O)C3=C(CCCC3)C2=O)C1(C)C (stereo not drawn),–,–,-22.7% (inactive)
CCN(CC)CCc1c[nH]c2ccccc12,–,–,-22% (inactive)

# System: HaCat
# Test: as above
# Conditions: Five cell lines viability, CellTiter-Glo ATP luminescence, 48-72 h; max response: stronger effect = lower value
# Procedure, shortened: as §1
Structure (SMILES),outcome,max response
Clc1ccccc1N1CCNCC1,inactive,–
C[C@@H]1CC2=CC(=O)CC[C@@H]2[C@H]2CC[C@@]3(C)[C@@H](CC[C@]3(C)O)[C@@H]21,–,-11% (inactive)
CCC(C)(C)c1ccc(O)cc1,–,2.15% (inactive)
CCC1(CC)C(=O)C=CNC1=O,–,-9.12% (inactive)
C[C@](O)(CS(=O)(=O)c1ccc(F)cc1)C(=O)Nc1ccc(C#N)c(C(F)(F)F)c1,inactive,–
COC1CC(=C(c2cccs2)c2cccs2)C[N+](C)(C)C1 (stereo not drawn),–,2.01% (inactive)
CC(C)(C)NCC(O)c1cc(Cl)c(N)c(C(F)(F)F)c1 (stereo not drawn),–,-13.5% (inactive)
O=c1oc2ccccc2c(O)c1Cc1c(O)c2ccccc2oc1=O,inactive,–
COP(=S)(OC)SCN1C(=O)c2ccccc2C1=O,inactive,–
O=C1CN=C(c2ccccc2)c2cc([N+](=O)[O-])ccc2N1,inactive,–
O=C1c2ccccc2C(=O)c2ccccc21,inactive,–
CC(C)=CC1C(C(=O)OCN2C(=O)C3=C(CCCC3)C2=O)C1(C)C (stereo not drawn),inactive,–
O=C(Nc1ccc(Br)cc1)c1cc(Br)cc(Br)c1O,inactive,–
COP(=S)(OC)Oc1ccc(SC)c(C)c1,–,-0.754% (inactive)
COc1cccc(C(=O)CCN[C@@H](C)[C@H](O)c2ccccc2)c1,inactive,–
CC(C)c1cccc(C(C)C)c1O,inactive,–
CCN(CC)CCc1c[nH]c2ccccc12,–,-3.07% (inactive)
CCOP(=S)(OCC)Oc1ccc2c(C)c(Cl)c(=O)oc2c1,–,0.247% (inactive)
